In PubChem BioAssay AID624167 (Sanford-Burnham Center for Chemical Genomics, 2012):

Assay: Peg3 promoter luciferase inhibitors, potency, dose response, cell-based, HeLa, CREF/GAPDH counter-screen panel (AID 624167)
Details: CREF/GAPDH counter-screens; run 1, dose range 1, at 100 µM (top of the series)

Row | Compound | inhibition
1 | NC(C(=O)O)C1ON=C(Cl)C1O (stereo not drawn) | 67%
2 | CCCC(=O)NC(c1ccc(Cl)cc1)c1ccc2cccnc2c1O (stereo not drawn) | 70.4%
3 | CS(=O)(=O)Nc1cccc(NC(=O)C2Cc3c(-c4cccc(F)c4)ccnc3O2)c1 (stereo not drawn) | 74.9%
4 | CCC(c1ccc(O)c(O)c1)C(CC)c1ccc(O)c(O)c1 (stereo not drawn) | 99%
5 | Cc1ccc(/C=C2\SC(=S)N(CCCC(=O)NNC(=O)c3ccccc3O)C2=O)cc1 | 76.4%
6 | CC1=NOC(=O)/C1=C\c1ccc(-c2ccccc2Br)o1 | 94.2%
7 | COc1ccc(C(NC(C)=O)c2ccc3cccnc3c2O)c(OC)c1 (stereo not drawn) | -5.47%
8 | CC(=O)c1cccc(-c2ccnc3c2CC(C(=O)Nc2cccc(NS(C)(=O)=O)c2)O3)c1 (stereo not drawn) | 51.4%
9 | Cc1cc(NC(c2ccc(Cl)cc2)c2ccc3cccnc3c2O)no1 (stereo not drawn) | 39.3%
10 | CCCC(=O)NC(c1ccc(C)cc1)c1ccc2cccnc2c1O (stereo not drawn) | 43.4%
11 | COc1ccc(Nc2ncnc3ccc(Br)cc23)c(OC)c1 | 90.8%
12 | Cc1cccc(OCC(=O)NCC(=O)N/N=C/c2cc(Br)cc(Br)c2O)c1 | 67.3%
13 | Cc1ccsc1/C=N/Nc1cccc(C(=O)O)c1 | 95.8%
14 | COc1ccccc1Nc1nc(-c2sc(NC(=O)c3ccco3)nc2C)cs1 | 18%
15 | CCc1ccc(/C=C2\SC(=S)N(CCCC(=O)Nc3cc(C)on3)C2=O)cc1 | 75.9%
16 | CCCCCCCNC(=O)C1(CC2CC(c3cccc(Br)c3)=NO2)CCNCC1 (stereo not drawn) | 95%
17 | O=C(CCSc1nc2ccccc2s1)N/N=C/c1c(O)ccc2ccccc12 | -10.4%

Row | Compound | inhibition
18 | COc1ccc(/C=C2\SC(=S)N(CCCC(=O)NNC(=O)c3ccccc3O)C2=O)cc1 | 15%
19 | O=C(N/N=C/c1cc([N+](=O)[O-])ccc1O)c1ccc(COc2ccc3c(c2)CCC3)o1 | 27.1%
20 | Cc1ccc(NC(=S)NC(=O)c2ccc(F)cc2)cc1S(=O)(=O)Nc1ccccc1Cl | 70.9%
21 | CS(=O)(=O)c1ccc(-c2cn3cc(C(=O)O)ccc3n2)cc1 | 67.7%
22 | CN1CCC2(CC1)N=C(c1ccc(F)cc1)C(=S)N2C(=O)c1ccc(C(C)(C)C)cc1 | 93.1%
23 | O=C(NNC(=O)c1cccnc1SCc1cccc([N+](=O)[O-])c1)c1ccccn1 | 6.38%
24 | COCCCNC(=O)c1ccc(Cn2c(=O)c3ccccc3n(Cc3ccccc3C#N)c2=O)cc1 | 32.3%
25 | COc1ccc(N(C(=O)CCl)C(C(=O)NC2CCCCC2)c2cccnc2)cc1 (stereo not drawn) | 82.9%
26 | O=C(N/N=C\c1c(O)ccc2ccccc12)c1cncc(Br)c1 | 65.3%
27 | Clc1ccccc1/C=C/c1nc(-c2ccccn2)no1 | 97.4%
28 | COc1ccc(-n2cc(-c3ccccc3)c3c(N4CCOCC4)ncnc32)cc1 | 87.7%
29 | CCCC(=O)NC(c1ccc(C(C)C)cc1)c1ccc2cccnc2c1O (stereo not drawn) | 54.3%
30 | CCCC(=O)NC(c1ccccc1)c1ccc2cccnc2c1O (stereo not drawn) | 26.9%
31 | CCCCC(=O)NC(c1ccccc1)c1ccc2cccnc2c1O (stereo not drawn) | 47.5%
32 | CN1C/C(=C/c2ccccc2[N+](=O)[O-])C(=O)/C(=C\c2ccccc2[N+](=O)[O-])C1 | 50.1%
33 | O=C(CCn1cnc(-c2ccccc2)c1-c1ccccc1)N/N=C/c1ccccc1O | 67.6%
